# According to PubChem BioAssay (NCATS):
# Results filed as inconclusive are left out. Entries that show only a call come without a potency. The source made the active and inactive calls. Unless noted, calls come from the whole dose curve; as a rule, active = well fitted curve in the direction sought with a large enough effect; inconclusive = small, poorly fitted or top-dose-only effect, or another doubt; inactive = no such curve, though single readings can be large; an effect the other way counts as inactive or inconclusive.
# Legend:
# [1] = molecular target: Glutathione peroxidase 1 (Homo sapiens) (UniProt P07203); experiment: Primary qHTS Assay for Inhibitors of Recombinant Selenoprotein Glutathione Peroxidase 1 (GPX1) (AID 1845191); note: nearly all actives have a fitted effect of over 65% in size
# Chain of Glutathione peroxidase 1 (Homo sapiens) (P07203 whole entry, looked up): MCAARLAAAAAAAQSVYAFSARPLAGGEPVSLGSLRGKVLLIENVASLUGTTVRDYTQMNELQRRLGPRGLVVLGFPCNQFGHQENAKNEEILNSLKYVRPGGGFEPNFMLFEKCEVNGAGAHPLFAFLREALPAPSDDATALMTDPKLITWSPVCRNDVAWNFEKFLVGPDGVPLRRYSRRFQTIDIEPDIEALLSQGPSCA
# Method in brief: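 10 nM GPX1 + cpd, 30 min RT; start w/ 1 mM GSH, 0.5 mM cumene hydroperoxide, 0.5 mM NADPH, 100 nM GR, 0.01% BSA; buffer 50 mM Tris-HCl pH 7.5, 2 mM EDTA, 150 mM NaCl; Fl 340/450, 0 & 15 min.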
# [2] = molecular target: Phospholipid hydroperoxide glutathione peroxidase GPX4 (Homo sapiens) (UniProt P36969); experiment: Primary qHTS Assay for Inhibitors of Recombinant Selenoprotein Glutathione Peroxidase 4 (GPX4) (AID 1845192); note: nearly all actives have a fitted effect of over 65% in size; note: potency is the fitted concentration of half-maximal effect; for activity change, negative = inhibition: series mostly up to about 50 µM
# Chain of Phospholipid hydroperoxide glutathione peroxidase GPX4 (Homo sapiens) (P36969 whole entry, looked up): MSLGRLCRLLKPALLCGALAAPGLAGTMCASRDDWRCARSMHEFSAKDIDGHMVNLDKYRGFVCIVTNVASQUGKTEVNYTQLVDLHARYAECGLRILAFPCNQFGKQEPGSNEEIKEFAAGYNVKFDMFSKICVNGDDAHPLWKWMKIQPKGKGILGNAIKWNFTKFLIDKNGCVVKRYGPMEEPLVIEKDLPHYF
# Method in brief: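 NADPH consumption, followed by fluorescence at 340/450 nm between 0 and 15 min, reports GPX4 activity via coupled glutathione reductase (100 nM). Enzyme 200 nM was pre-exposed to compound 30 min; 0.5 mM cumene hydroperoxide and 1 mM GSH served as substrates.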
# [3] = qHTS drug screen for cell cycle checkpoint inhibitors in PARPi-resistant BRCA-mutant ovarian cancer cell lines. (AID 1963452; calls by dose curve); conditions: PEO1/OlaR viability, CellTiter-Glo luminescence, 96 h, stronger effect = lower value
# Method in brief: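 PEO1, PEO4 and PEO1/OlaR ovarian cancer cells, 600 per well, exposed 96 h at 37C to a dilution series. Viability read by CellTiter-Glo luminescence, normalized to DMSO and empty wells; activity summarized as Z-AUC.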
# [4] = molecular target: Luciferin 4-monooxygenase (Photinus pyralis) (UniProt P08659); experiment: Primary firefly luciferase (FLuc) qHTS assay for identification of artifact compounds. (AID 1845220); conditions: outcome: dose series up to 54.1 µM; note: nearly all actives have a fitted effect of over 60% in size; for activity change, negative = inhibition: series mostly up to about 54 µM
# Method in brief: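 FLuc 10 nM; luciferin 10 uM; ATP 10 uM; Tris-acetate pH 7.6, Mg-acetate 10 mM; 15 min RT preincubation; 5 min reaction; luminescence.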
# [5] = Primary fluorescence-based thiol-reactive (MSTI) qHTS assay for identification of artifact compounds. (AID 1845221);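 note: series mostly up to about 54 µM; thiol-reactive compounds lower the probe fluorescence signal; nearly all actives have a fitted effect of over 65% in size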
# Method in brief: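 A multi-concentration qHTS design tested compounds against 4 uM MSTI, pH 7.4 phosphate-buffered saline. Plates were protected from light for 1 h at room temperature before imaging fluorescence.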
# [6] = system: Nanoluciferase (engineered Oplophorus gracilirostris luciferase); experiment: Primary Nanoluciferase (NLuc) qHTS assay for identification of artifact compounds. (AID 1845222);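 note: NLuc secreted into diluted conditioned medium of S16 cells; series mostly up to about 54 µM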
# Method in brief: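 NLuc from S16 cell medium (1:55) plus test compounds, 15 min, room temperature. Luminescence after Nano-Glo (1:100) addition, 5 min.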
# [7] = Primary redox qHTS assay for identification of artifact compounds. (AID 1845223)
# Method in brief: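 Amplex Red (25 uM) and HRP (250 mU/mL) in HBSS, with compounds for 15 min, then 250 uM DTT for 30 min, room temperature, dark. Fluorescence 525/598 nm read; normalized to DMSO and 10 uM DA3003; Hill fit.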
# [8] = measured here: PEO1 parental Z-AUC
smiles,measurement,setting,value
CCCCCCCCCCCCCC(=O)OCC(COP(=O)([O-])OCC[N+](C)(C)C)OC(=O)CCCCCCCCCCCCC (configuration not stated),Potency,[1],inactive
same,Potency,[2],inactive
CC(C)Cc1ccc([C@@H](C)C(=O)NS(C)(=O)=O)cc1,Potency,[1],inactive
same,Potency,[2],inactive
same,Z-AUC,[3],1.32 (inactive)
same,Z-AUC,[3]; [8],0.781
same,Z-AUC,[3]; measured here: PEO4 Z-AUC,0.752
C[C@@](Cc1ccc(O)c(O)c1)(NN)C(=O)O,Potency,[1],inactive
same,Potency,[2],inactive
CC(=O)NCCCS(=O)(=O)O,Potency,[1],inactive
same,Potency,[2],inactive
same,Z-AUC,[3],1.02 (inactive)
same,Z-AUC,[3]; [8],1.45
same,Z-AUC,[3]; measured here: PEO4 Z-AUC,1.03
CNC(=O)[C@H](Cc1c[nH]c2ccccc12)NC(=O)[C@@H](CC(=O)NO)CC(C)C,Potency,[1],inactive
same,Potency,[2],inactive
same,Z-AUC,[3],0.599 (inactive)
same,Z-AUC,[3]; [8],0.54
same,Z-AUC,[3]; measured here: PEO4 Z-AUC,0.809
CC(C)c1nc(N(C)S(C)(=O)=O)nc(-c2ccc(F)cc2)c1/C=C/C(O)CC(O)CC(=O)O (configuration not stated),Potency,[1],inactive
same,Potency,[2],inactive
C/C(=C\C(=O)OCCCCCCCCC(=O)O)C[C@@H]1OC[C@H](C[C@@H]2O[C@H]2[C@@H](C)[C@H](C)O)[C@@H](O)[C@H]1O,Potency,[1],inactive
same,Potency,[2],inactive
same,outcome,[4],inactive
same,outcome,[5],inactive
same,outcome,[6],inactive
NC[C@H]1O[C@H](O[C@H]2[C@H](O)[C@@H](O[C@H]3O[C@H](CO)[C@@H](O)[C@H](N)[C@H]3O)[C@H](N)C[C@@H]2N)[C@H](N)C[C@@H]1O,Potency,[1],inactive
same,Potency,[2],inactive
same,Z-AUC,[3],-0.784 (inactive)
same,Z-AUC,[3]; [8],-0.522
same,Z-AUC,[3]; measured here: PEO4 Z-AUC,-0.139
C(=C\c1ccncc1)/c1ccccc1,Potency,[1],inactive
same,Potency,[2],inactive
CCCCCCCCCCCCCCCCCC(=O)OCC(C)O (configuration not stated),Potency,[1],inactive
same,Potency,[2],inactive
CCN(CC)CCOc1ccc2nc(N(C)C)sc2c1,Potency,[1],inactive
same,Potency,[2],inactive
CC(=O)[O][Al][O]C(C)=O,"activity, negative = inhibition",[1],-5.17% [at 9.52 µM] (inactive)
same,"activity change, negative = inhibition",[2],-11.7% [at 9.73 µM] (inactive)
Nc1nc(=O)n([C@@H]2CS[C@H](CO)O2)cc1F,Potency,[1],inactive
same,Potency,[2],inactive
C=C(C)C1CC=C(C)CC1 (configuration not stated),Potency,[1],inactive
same,Potency,[2],inactive
COc1ccc(C[C@H](C)NC[C@@H](O)c2ccc(O)c(NC=O)c2)cc1,Potency,[1],inactive
same,Potency,[2],inactive
same,outcome,[4],inactive
same,outcome,[5],inactive
same,outcome,[6],inactive
same,outcome,[7],inactive
OCCN1CCN(CC/C=C2/c3ccccc3Sc3ccc(Cl)cc32)CC1,Potency,[1],inactive
same,Potency,[2],inactive
CCCCCCCCCC(=O)NO,Potency,[1],inactive
same,Potency,[2],inactive
CC(CCc1ccc(O)cc1)NCC(O)c1ccc(O)cc1 (configuration not stated),Potency,[1],inactive
same,Potency,[2],inactive
O=C(OCc1ccccc1)c1ccc(O)cc1,Potency,[1],inactive
same,Potency,[2],inactive
CC(C)(C)c1ccc(CN2CCN(C(c3ccccc3)c3ccc(Cl)cc3)CC2)cc1 (configuration not stated),Potency,[1],inactive
same,Potency,[2],inactive
same,outcome,[4],inactive
same,outcome,[5],inactive
same,outcome,[6],inactive
same,outcome,[7],inactive
Cc1c(O)c(=O)ccn1C,Potency,[1],inactive
same,Potency,[2],inactive
CC(=O)Nc1ccc(NC(=S)NC(=O)c2ccc(C(C)(C)C)cc2)cc1,Potency,[1],inactive
same,Potency,[2],inactive
same,outcome,[4],inactive
same,outcome,[5],inactive
same,outcome,[6],inactive
same,outcome,[7],inactive
COc1cc(C)c(/C=C/C(C)=C/C=C/C(C)=C/C(=O)O)c(C)c1C,Potency,[1],inactive
same,Potency,[2],16.1 µM (active)
same,Z-AUC,[3],0.967 (inactive)
same,Z-AUC,[3]; [8],0.941
same,Z-AUC,[3]; measured here: PEO4 Z-AUC,1.13
FCOC(C(F)(F)F)C(F)(F)F,Potency,[1],inactive
same,Potency,[2],inactive
CCOC(=O)Oc1c(OC)cc(C(=O)O[C@@H]2C[C@@H]3CN4CCc5c([nH]c6cc(OC)ccc56)[C@H]4C[C@@H]3[C@H](C(=O)OC)[C@H]2OC)cc1OC,Potency,[1],inactive
same,Potency,[2],15.8 µM (active)
CC(C)[C@H](N)C(=O)OCC(CO)OCn1cnc2c(=O)[nH]c(N)nc21 (some centres not stated),Potency,[1],inactive
same,Potency,[2],inactive
